Experimental data: PubChem BioAssay (NCATS)
Values joined by “and” are separate entries in the source; they are usually repeats but may differ in a detail not shown here. Identical values can stand only once. Inconclusive results are not listed. A number with no mark means an inactive call. Active and inactive are the calls of the source. The call rests on the fitted dose curve; in most records, active means well fitted inhibition curve with a large enough effect; inconclusive means small, poorly fitted or top-dose-only effect; inactive means flat fitted curve, though single readings scatter. Where a SMILES comes first, the peptide text is derived from it. Bridges are numbered along the chain shown (N, C = ends).

Legend:
[1] = Drug repurposing screens with cells derived from glioblastoma tumor samples (AID 1345199); conditions: GBM patient neurospheres viability, ATP luminescence, 48 h; further: nearly all actives have a fitted effect of over 40% in size
In short: (§1)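 Primary testing used CD133+ neurospheres from four GBM patients, seven concentrations, 48 h exposure and ATP-based viability; confirmation added three slower-growing patient lines.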

astro = control astrocytes; test: as above; conditions: viability, ATP luminescence, 48 h; series mostly up to 45.9 µM
In short: as §1

[2] = at 45.9 µM (top of the series), tumour line B
[3] = at 45.9 µM (top of the series), tumour line D
[4] = at 46 µM (top of the series), tumour line A
[5] = at 46.1 µM (top of the series), tumour line C
On the % scale 0 is the no-effect control and ±100 the full control effect; potency means the concentration at half of the fitted maximal effect.

| Structure (SMILES) | activity, negative = cell killing [1, 2] | activity, negative = cell killing [1, 3] | activity, negative = cell killing [1, 4] | activity, negative = cell killing [1, 5] | Potency ([1]; tumour line A) | Potency ([1]; tumour line D) | Potency (astro) |
| --- | --- | --- | --- | --- | --- | --- | --- |
| Cc1[nH]cnc1C[C@H]1CCc2c(C)c3ccccc3n2C1=O | 11.6% | -27.1% | -27.2% | 1.77% | – | – | – |
| O=C(O)c1cccc(/C=C2/C[C@@H]3[C@@H](/C=C/[C@@H](O)C4CCCCC4)[C@H](O)C[C@@H]3O2)c1 | -4.9% | -11.8% | – | -8.79% | – | – | – |
| O=C(O)c1cc2ccccc2c(Cc2c(O)c(C(=O)O)cc3ccccc23)c1O | 5.19% | -18.5% | -27.5% | -1.97% | – | – | – |
| C=C1C(=C/C=C2\CCC[C@]3(C)[C@@H]([C@H](C)CCCC(C)(C)O)CC[C@@H]23)C[C@@H](O)C[C@@H]1O | -26.6% | – | – | – | 17.8 µM (active) | 20 µM (active) | – |
| CC(=O)S[C@@H]1CC2=CC(=O)CC[C@]2(C)[C@H]2CC[C@@]3(C)[C@@H](CC[C@@]34CCC(=O)O4)[C@H]12 | -27.2% | -26.7% | – | -22.4% | 10 µM (active) | – | – |
| NNc1nnc(Cc2ccncc2)c2ccccc12 | -17.7% | -26.1% | – | -26.3% | – | – | – |
| CCCCc1cc2c(=O)c(C(=O)OC)c[nH]c2cc1OCc1ccccc1 | -16.1% | -19.6% | – | -7.65% | – | – | – |
| CCCCOC(=O)C(=O)Nc1cccc(-c2nn[nH]n2)c1 | -12.5% | 2.48% | – | -2.11% | – | – | – |
| O=P(O)(O)OC(Cn1cncn1)(Cn1cncn1)c1ccc(F)cc1F | -3.57% | -9.38% | – | 14% | – | – | – |
| NCCCC[C@H](NC(=O)[C@@H]1CCCN1C(=O)[C@@H]1CSSC[C@H](N)C(=O)N[C@@H](Cc2ccc(O)cc2)C(=O)N[C@@H](Cc2ccccc2)C(=O)N[C@@H](CCC(N)=O)C(=O)N[C@@H](CC(N)=O)C(=O)N1)C(=O)NCC(N)=O | -6.49% and -12.6% | -7.59% and -12.4% | -33.8% | 13.1% | – | – | – |
| O.O=C([O-])CC([S-])C(=O)[O-].[Au+].[Na+].[Na+] (configuration not stated) | -5.96% | 2.25% | – | 15.2% | – | – | – |
| O=S(O)CO | 4.97% | -2.6% | – | -1.44% | – | – | – |
| Nc1ncnc(Nc2ccc(Cl)cc2)n1 | -4.5% | -28% | – | -9.25% | 35.5 µM (active) | – | – |
| CC1(C)S[C@@H]2[C@H](NC(=O)[C@H](N)c3ccccc3)C(=O)N2[C@H]1C(=O)OCOC(=O)[C@@H]1N2C(=O)C[C@H]2S(=O)(=O)C1(C)C | -6.39% | -14.9% | – | -15.8% | – | – | – |
| NC(=O)C[C@@H](N)C(=O)O | 8.61% | -4.07% | 26.7% | 22.9% | – | – | – |
| C=C[C@]1(C)C[C@@H](OC(=O)CO)[C@]2(C)[C@H](C)CC[C@]3(CCC(=O)[C@H]32)[C@@H](C)[C@@H]1O | -6.6% | -13.7% | -29.8% | -2.01% | – | – | – |
| Cc1cc(Nc2ccccc2C(=O)O)ccc1Cl | -5.77% | -31.8% | – | -18% | – | – | – |
| CCCC(CCC)C(N)=O | 1.34% | -12.3% | -16.5% | 0.0882% | – | – | inactive |
| O=P(O)(O)C(Sc1ccc(Cl)cc1)P(=O)(O)O | 3.66% | -1.38% | -1.1% | -7.59% | – | – | inactive |

| Structure (SMILES) | activity, negative = cell killing [1, 2] | activity, negative = cell killing [1, 3] | activity, negative = cell killing [1, 4] | activity, negative = cell killing [1, 5] | Potency ([1]; tumour line A) | Potency ([1]; tumour line D) | Potency (astro) |
| --- | --- | --- | --- | --- | --- | --- | --- |
| CCOC(=O)COc1ccc2c(C)c(CCN(CC)CC)c(=O)oc2c1 | 4.06% | 5.03% | – | -14.9% | 12.6 µM (active) | – | inactive |
| COC[C@H](c1ccc(C(F)(F)F)cc1)N1CCN(C2(C)CCN(C(=O)c3c(C)ncnc3C)CC2)C[C@H]1C | -1.49% | -13.4% | – | 5.67% | 11.2 µM (active) | – | – |
| CC#CCC(C)[C@H](O)/C=C/[C@@H]1[C@H]2C/C(=C/CCCC(=O)O)C[C@H]2C[C@H]1O (some centres not stated) | -8.92% | -4.73% | – | -5.69% | 17.8 µM (active) | – | inactive |
| C[C@H](CSC(=O)c1ccccc1)C(=O)N1C[C@@H](Sc2ccccc2)C[C@H]1C(=O)O | -6.07% | 2.27% | -16.6% | -10.8% | – | – | inactive |
| O=C[C@H](O)[C@@H](O)[C@H](O[C@H]1O[C@H](CO)[C@@H](O[C@H]2O[C@H](CO)[C@@H](O)[C@H](O)[C@H]2O)[C@H](O)[C@H]1O)[C@H](O)CO | -5.93% | -7.07% | -21.5% | 5.59% | – | – | inactive |
| O=C1C(c2[nH]c3ccc(S(=O)(=O)O)cc3c2O)=Nc2ccc(S(=O)(=O)O)cc21 | -3.91% and -0.988% and -8.05% | -5.52% and -3.79% and -6.7% | -11.9% | 2.85% and 2.31% and 15% | – | – | inactive |
| NCCCC[C@H](NC(=O)[C@@H]1CCCN1C(=O)[C@@H]1CSSC[C@H](N)C(=O)N[C@@H](Cc2ccccc2)C(=O)N[C@@H](Cc2ccccc2)C(=O)N[C@@H](CCC(N)=O)C(=O)N[C@@H](CC(N)=O)C(=O)N1)C(=O)NCC(N)=O | -4.48% | -4.17% | -29.5% | -22.2% | – | – | inactive |
| CCCCCCCCCCCCCCCCCC(=O)[O][Al] | -8.38% | -6.36% | -12.4% | -6.43% | – | – | inactive |
| CCN1CCCC1CNC(=O)c1cc(S(=O)(=O)CC)ccc1OC (configuration not stated) | -1.25% and -14.5% | -0.732% and -9.3% | -20% | 11.5% and 15.2% | – | – | inactive |
| NCCCC[C@H](NC(=O)[C@@H]1CCCN1C(=O)[C@@H]1CSSC[C@H](NC(=O)CNC(=O)CNC(=O)CN)C(=O)N[C@@H](Cc2ccc(O)cc2)C(=O)N[C@@H](Cc2ccccc2)C(=O)N[C@@H](CCC(N)=O)C(=O)N[C@@H](CC(N)=O)C(=O)N1)C(=O)NCC(N)=O (H-GGGCYFQNCPKG-NH2; disulfide 4-9) | -8.67% | 3.33% | -28% | 22.1% | – | – | inactive |
| CCCCCCCCCCCCCCCC(=O)OCCC1CCN(CCCN2c3ccccc3Sc3ccc(S(=O)(=O)N(C)C)cc32)CC1 | -1.24% | -12.7% | -28.1% | 11% | – | – | inactive |
| CN1CCN(C2=Nc3ccccc3Cc3ccccc32)CC1 | -12% | -12.4% | – | -28.3% | 31.6 µM (active) | – | inactive |
| COCC1=C(C(=O)OC(C)OC(=O)OC(C)C)N2C(=O)[C@@H](NC(=O)/C(=N\OC)c3csc(N)n3)[C@H]2SC1 (some centres not stated) | -23.6% and -15.3% | 14.5% and -3.43% | -24.7% | 0.117% and 4.67% | – | – | inactive |
| CCCC1([C@H](O)C/C=C/[C@H]2[C@H](O)CC(=O)[C@@H]2CCCCCCC(=O)OC)CCC1 | 0.947% | -12.7% | – | -22% | 20 µM (active) | – | inactive |
| O=P(O)(O)C(O)(Cc1cnc2ccccn12)P(=O)(O)O | -3.54% | 2.92% | -12.2% | 2.63% | – | – | inactive |
| OCC(O)COc1ccc(Cl)cc1 (configuration not stated) | -4.12% | -2.58% | -5.56% | -6.48% | – | – | inactive |
| C/C(=C(\CCOC(=O)c1ccccc1)SS/C(CCOC(=O)c1ccccc1)=C(/C)N(C=O)Cc1cnc(C)nc1N)N(C=O)Cc1cnc(C)nc1N | -18% | -28% | – | -22.5% | 35.5 µM (active) | – | inactive |
| CS(=O)(=O)Nc1cc2occ(NC=O)c(=O)c2cc1Oc1ccccc1 | -8.06% | -12.9% | -16.3% | 0.0891% | – | – | inactive |
